Source: the supplement of paper PMC10646978
± gives the standard deviation.

How the values were obtained:
Conditions in all cases: modulator concentration 10 µM
[1] = test system: RAW-Dual (murine macrophage reporter line); assay: NF-kB reporter (SEAP) activity fold change vs agonist alone; higher = enhanced NF-kB activity
Outline: (§1)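 RAW-Dual murine macrophage reporter cells were seeded at 50 000 per well in 384-well plates and pre-incubated 1 hour at 37 °C with compound pin-transferred to 10 μM final. After 1 hour, a PRR agonist was added and cells incubated overnight. Supernatant NF-κB (SEAP, QUANTI-Blue, 620 nm absorbance) and IRF (Lucia luciferase, QUANTI-Luc, luminescence) signals were divided by the mean agonist-only control on the same plate to give fold change. Two replicate plates were averaged, with errors by propagation.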

[2] = test system: RAW-Dual (murine macrophage reporter line); assay: IRF reporter (Lucia luciferase) activity fold change vs agonist alone; higher = enhanced IRF activity
Outline: as §1

[3] = test system: RAW-Dual (murine macrophage reporter line); assay: viability score (confluency relative to resting cells, overnight) (fraction); higher = more viable, active = viable (0.7 or more)
Outline: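 RAW-Dual macrophages in 384-well plates were treated overnight with compound at 10 μM final. IncuCyte imaging recorded confluency, and IncuCyte software built two confluency masks across every imaged well. The viability score expresses confluency relative to resting cells and was judged against a cutoff, which a compound met only if both masks exceeded 70% of resting cells.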

[4] = agonist: CpG ODN 1826 0.5 ug/mL

| Structure (SMILES) | NF-kB reporter [1, 4] | NF-kB reporter ([1]; agonist: LPS 0.1 ug/mL) | NF-kB reporter ([1]; agonist: MPLA […]) | IRF reporter ([2]; agonist: 3'3'-cGAMP 10 ug/mL) | IRF reporter ([2]; agonist: LPS 0.1 ug/mL) | IRF reporter ([2]; agonist: MPLA […]) | viability score [3] |
| --- | --- | --- | --- | --- | --- | --- | --- |
| C=CCc1ccc(O)c(OC)c1 | 1.05 ± 0.29 | 0.913 ± 0.095 | 1.14 ± 0.097 | 0.524 ± 0.019 | 1.05 ± 0.14 | 1.01 ± 0.12 | 0.659 (inactive) |
| CCCC(=O)OCOC(=O)C1=C(C)NC(C)=C(C(=O)OC)C1c1cccc(Cl)c1Cl (stereo not given) | 0.752 ± 0.068 | 0.888 ± 0.064 | 1.07 ± 0.11 | 0.995 ± 0.048 | 1.18 ± 0.14 | 1.16 ± 0.16 | 1 (active) |
| CCCCC(=O)N(Cc1ccc(-c2ccccc2-c2nn[nH]n2)cc1)[C@H](C(=O)O)C(C)C | 1.04 ± 0.16 | 1.03 ± 0.15 | 0.903 ± 0.05 | 0.589 ± 0.054 | 0.855 ± 0.14 | 0.704 ± 0.12 | 0.996 (active) |
| CC(C)Sc1ccc(CC(=O)N2C3C=CCC2CC3)cc1 (stereo not given) | 0.963 ± 0.12 | 1.03 ± 0.082 | 1.08 ± 0.1 | 1 ± 0.1 | 1.43 ± 0.11 | 1.38 ± 0.24 | 0.877 (active) |
| Oc1ccc(N=Cc2ccccc2O)cc1 | 1.35 ± 0.17 | 1.24 ± 0.086 | 1.51 ± 0.1 | 0.491 ± 0.11 | 0.733 ± 0.043 | 0.839 ± 0.14 | 0.584 (inactive) |
| CCOc1ccc(S(=O)(=O)N2C3CCC2CC(S(=O)(=O)c2ccccc2)C3)cc1 (stereo not given) | 0.976 ± 0.06 | 1.05 ± 0.098 | 0.968 ± 0.053 | 0.977 ± 0.044 | 1.25 ± 0.2 | 1.25 ± 0.29 | 0.978 (active) |
| Brc1ccc2[nH]cc(-c3nnc4ccc5ccccc5n34)c2c1 | 0.644 ± 0.051 | 0.877 ± 0.042 | 1.7 ± 0.35 | 0.971 ± 0.051 | 1.4 ± 0.1 | 2.08 ± 0.22 | 0.973 (active) |
| CC(=O)OCC(=O)NCCCOc1cccc(CN2CCCCC2)c1.Cl | 1.14 ± 0.19 | 1.21 ± 0.23 | 0.924 ± 0.056 | 0.951 ± 0.039 | 1.42 ± 0.13 | 1.11 ± 0.1 | 0.99 (active) |
| O=S(=O)(Nc1nc2ccccc2n2nnnc12)c1ccc(F)cc1 | 1.01 ± 0.1 | 1.03 ± 0.068 | 0.934 ± 0.067 | 0.865 ± 0.021 | 1.21 ± 0.15 | 0.964 ± 0.25 | 1.01 (active) |
| COc1ccc2c(c1)c(=O)oc1cc(OCc3cccc(C(F)(F)F)c3)ccc12 | 1.03 ± 0.076 | 1.01 ± 0.1 | 1.04 ± 0.027 | 0.998 ± 0.047 | 0.97 ± 0.046 | 1.11 ± 0.11 | 0.995 (active) |
